Test results from PubChem BioAssay AID1159580 (chemical genetic matrix, 2015).
Among all 5,500 compounds or so, about 2,000 (36%) were called active. Not shown: some 18% with an inconclusive outcome. No stated cut-off is given here; in the data, active means normalized growth mostly below about 0.91 (no sharp cut-off); inconclusive means no clear call, values can overlap the other calls; inactive means mostly above about 0.92. Some of the results follow.

Assay: chemical genetic growth profiling, strain panel (AID 1159580);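 further: tested at 20 µM; growth read once vehicle control cultures reached saturation at 30 °C; 1 = growth at the plate median or of vehicle wells; lower values mean less growth of the strain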
Conditions: growth OD
[1] = S. cerevisiae deletion strains, locus YAL013W, strain DEP1, active compounds read low
[2] = S. cerevisiae deletion strains, locus YGR078C, strain PAC10, active compounds read low
[3] = S. cerevisiae deletion strains, locus YMR263W, strain SAP30, active compounds read low
[4] = S. cerevisiae deletion strains, locus YMR307W, strain GAS1, active compounds read low
[5] = S. cerevisiae deletion strains, locus YNL153C, strain GIM3, active compounds read low
[6] = S. cerevisiae deletion strains, locus YBR229C, strain ROT2, active compounds read low
[7] = S. cerevisiae deletion strains, locus YDL101C, strain DUN1, active compounds read low
[8] = S. cerevisiae deletion strains, locus YDR150W, strain NUM1, active compounds read low
[9] = S. cerevisiae deletion strains, locus YEL061C, strain CIN8, active compounds read low
[10] = S. cerevisiae deletion strains, locus YHR030C, strain SLT2, active compounds read low
[11] = S. cerevisiae deletion strains, locus YJR043C, strain POL32, active compounds read low
[12] = S. cerevisiae deletion strains, locus YJR075W, strain HOC1, active compounds read low
[13] = S. cerevisiae deletion strains, locus YLR039C, strain RIC1, active compounds read low
[14] = S. cerevisiae deletion strains, locus YLR262C, strain YPT6, active compounds read low
[15] = S. cerevisiae deletion strains, locus YNL322C, strain KRE1, active compounds read low
[16] = S. cerevisiae deletion strains, locus YPL055C, strain LGE1, active compounds read low
[17] = S. cerevisiae deletion strains, locus YHR079C, strain IRE1, active compounds read low
[18] = S. cerevisiae deletion strains, locus YJL095W, strain BCK1, active compounds read low
[19] = S. cerevisiae deletion strains, locus YJR066W, strain TOR1, active compounds read low
[20] = S. cerevisiae deletion strains, locus YLR113W, strain HOG1, active compounds read low
[21] = S. cerevisiae deletion strains, locus YNL183C, strain NPR1, active compounds read low
[22] = S. cerevisiae deletion strains, locus YOR231W, strain MKK1, active compounds read low
[23] = S. cerevisiae deletion strains, locus YPL256C, strain CLN2, active compounds read low

Measured: normalized growth

Nc1nc(Cl)nc2c1ncn2[C@@H]1O[C@H](CO)[C@H](O)C1O (some centres not stated)
inactive: [1] 1.01 | S. cerevisiae deletion strains, locus YAL040C, strain CLN3, active compounds read low 1.02 | S. cerevisiae deletion strains, locus YER002W, strain NOP16, active compounds read low 0.991 | [2] 1.01 | [3] 1.01 | [4] 1 | [5] 1.04 | S. cerevisiae deletion strains, locus YNL175C, strain NOP13, active compounds read low 0.996 | S. cerevisiae deletion strains, locus YNL197C, strain WHI3, active compounds read low 0.979 | S. cerevisiae deletion strains, locus YNL224C, strain SQS1, active compounds read low 1 | S. cerevisiae deletion strains, locus YOR083W, strain WHI5 (second series), active compounds read low 1.02

FC(F)(F)Oc1ccc(-c2noc(CSc3ccc(Br)cc3)n2)cc1
active: [10] 0.69
inactive: [1] 1.02 | [6] 1.01 | [7] 0.967 | S. cerevisiae deletion strains, locus YDL134C, strain PPH21, active compounds read low 0.999 | [8] 1 | [9] 0.974 | [2] 1 | S. cerevisiae deletion strains, locus YHR087W, strain rtc3, active compounds read low 1.01 | [11] 0.992 | [12] 0.978 | S. cerevisiae deletion strains, locus YKL190W, strain CNB1, active compounds read low 0.989 | [13] 1.05 | S. cerevisiae deletion strains, locus YLR058C, strain SHM2 (second series), active compounds read low 0.997 | S. cerevisiae deletion strains, locus YLR085C, strain ARP6, active compounds read low 0.905 | [14] 1 | S. cerevisiae deletion strains, locus YML094W, strain GIM5, active compounds read low 0.99 | S. cerevisiae deletion strains, locus YMR219W, strain ESC1, active compounds read low 1 | [3] 0.997 | [4] 0.75 | [5] 1 | S. cerevisiae deletion strains, locus YNL298W, strain CLA4 (second series), active compounds read low 0.969 | [15] 0.996 | S. cerevisiae deletion strains, locus YNR030W, strain Alg12, active compounds read low 0.958 | [16] 1.04 | S. cerevisiae deletion strains, locus YPL241C, strain CIN2, active compounds read low 0.966 | S. cerevisiae deletion strains, locus YPR135W, strain CTF4, active compounds read low 1.1 | S. cerevisiae strains, strain wild type, active compounds read low 0.985

CC(=O)OCC1=C(C(=O)O)N2C(=O)[C@@H](N)C2SC1 (some centres not stated)
inactive: [10] 1.06 | [17] 1.07 | [18] 1.07 | [19] 0.976 | [20] 1.05 | [21] 0.983 | [22] 1.07 | [23] 1.07

C[C@H]1CC2C3CCC4=CC(=O)C=C[C@]4(C)[C@@]3(F)[C@@H](O)C[C@]2(C)[C@@]1(O)C(=O)COP(=O)(O)O (some centres not stated)
inactive: [10] 1.07 | [17] 1.08 | [18] 1.03 | [19] 0.971 | [20] 1.03 | [21] 0.983 | [22] 1.08 | [23] 1.09

O=C(O)C1C(O)CCC2CN3CCc4c([nH]c5ccccc45)C3CC21 (configuration not stated)
inactive: [1] 1.03 | S. cerevisiae deletion strains, locus YBR021W, strain FUR4, active compounds read low 0.972 | [6] 1 | S. cerevisiae deletion strains, locus YCL029C, strain bik1, active compounds read low 1.03 | S. cerevisiae deletion strains, locus YDL035C, strain GPR1, active compounds read low 1 | S. cerevisiae deletion strains, locus YDL074C, strain BRE1, active compounds read low 1.02 | [7] 1.02 | S. cerevisiae deletion strains, locus YDL185W, strain tfp1, active compounds read low 1.01 | S. cerevisiae deletion strains, locus YDL192W, strain arf1, active compounds read low 1 | S. cerevisiae deletion strains, locus YDR101C, strain arx1, active compounds read low 1.01 | [8] 1.01 | S. cerevisiae deletion strains, locus YDR162C, strain NBP2, active compounds read low 1.03 | S. cerevisiae deletion strains, locus YDR318W, strain mcm21, active compounds read low 1 | S. cerevisiae deletion strains, locus YDR388W, active compounds read low 1.01 | S. cerevisiae deletion strains, locus YDR502C, strain sam2, active compounds read low 1.02 | [9] 1.01 | S. cerevisiae deletion strains, locus YER110C, active compounds read low 1.02 | S. cerevisiae deletion strains, locus YER155C, strain BEM2, active compounds read low 1.02 | S. cerevisiae deletion strains, locus YER167W, strain BCK2, active compounds read low 1.02 | S. cerevisiae deletion strains, locus YGL078C, strain dbp3, active compounds read low 1.01 | S. cerevisiae deletion strains, locus YGL086W, strain mad1, active compounds read low 1.02 | S. cerevisiae deletion strains, locus YGL248W, strain PDE1, active compounds read low 1.01 | S. cerevisiae deletion strains, locus YGR135W, strain pre9, active compounds read low 0.996 | S. cerevisiae deletion strains, locus YGR252W, strain gcn5, active compounds read low 0.951 | [10] 1.01 | S. cerevisiae deletion strains, locus YHR079C, strain IRE1 (second series), active compounds read low 1.01 | S. cerevisiae deletion strains, locus YHR094C, strain hxt1, active compounds read low 1.02 | S. cerevisiae deletion strains, locus YHR129C, strain ARP1, active compounds read low 1.01 | S. cerevisiae deletion strains, locus YHR200W, strain rpn10, active compounds read low 1.02 | S. cerevisiae deletion strains, locus YIL066C, strain RNR3, active compounds read low 1.01 | S. cerevisiae deletion strains, locus YIL073C, strain SPO22, active compounds read low 0.988 | S. cerevisiae deletion strains, locus YIL125W, strain kgd1, active compounds read low 1.01 | S. cerevisiae deletion strains, locus YIR030C, strain dcg1, active compounds read low 1.01 | [18] 1.03 | S. cerevisiae deletion strains, locus YJL134W, strain LCB3, active compounds read low 1.02 | S. cerevisiae deletion strains, locus YJL168C, strain set2, active compounds read low 1.01 | S. cerevisiae deletion strains, locus YJL187C, strain SWE1 (second series), active compounds read low 1.01 | [11] 1.02 | [12] 1.04 | S. cerevisiae deletion strains, locus YKL009W, strain mrt4, active compounds read low 1.03 | S. cerevisiae deletion strains, locus YKL068W, active compounds read low 1.01 | S. cerevisiae deletion strains, locus YKL085W, strain MDH1 (second series), active compounds read low 0.998 | S. cerevisiae deletion strains, locus YKL085W, strain MDH1, active compounds read low 0.998 | S. cerevisiae deletion strains, locus YKR001C, strain vps1, active compounds read low 1.01 | [13] 1.06 | S. cerevisiae deletion strains, locus YLR058C, strain SHM2, active compounds read low 1.01 | S. cerevisiae deletion strains, locus YLR102C, strain apc9, active compounds read low 1.02 | [14] 1.06 | S. cerevisiae deletion strains, locus YLR268W, strain sec22, active compounds read low 1.03 | S. cerevisiae deletion strains, locus YLR330W, strain CHS5, active compounds read low 1.01 | S. cerevisiae deletion strains, locus YLR342W, strain FKS1 (second series), active compounds read low 1.05 | S. cerevisiae deletion strains, locus YLR371W, strain rom2, active compounds read low 1.02 | S. cerevisiae deletion strains, locus YLR418C, strain cdc73, active compounds read low 0.986 | S. cerevisiae deletion strains, locus YML016C, strain PPZ1, active compounds read low 1.01 | S. cerevisiae deletion strains, locus YML032C, strain rad52, active compounds read low 1.01 | S. cerevisiae deletion strains, locus YML124C, strain tub3, active compounds read low 1.01 | S. cerevisiae deletion strains, locus YMR078C, strain ctf18, active compounds read low 1.01 | S. cerevisiae deletion strains, locus YMR223W, strain ubp8, active compounds read low 0.988 | [3] 1.03 | [4] 1.02 | S. cerevisiae deletion strains, locus YNL067W, strain RPL9B, active compounds read low 1.03 | S. cerevisiae deletion strains, locus YNL233W, strain BNI4, active compounds read low 1.02 | S. cerevisiae deletion strains, locus YNL250W, strain rad50, active compounds read low 1.02 | S. cerevisiae deletion strains, locus YNL271C, strain bni1, active compounds read low 1.01 | S. cerevisiae deletion strains, locus YNL298W, strain CLA4, active compounds read low 1.02 | S. cerevisiae deletion strains, locus YNL307C, strain MCK1, active compounds read low 1.02 | [15] 1.01 | S. cerevisiae deletion strains, locus YNR052C, strain pop2, active compounds read low 1 | S. cerevisiae deletion strains, locus YOL012C, strain htz1 1.58 | S. cerevisiae deletion strains, locus YOL147C, strain pex11, active compounds read low 1.02 | S. cerevisiae deletion strains, locus YOR061W, strain CKA2, active compounds read low 1.01 | S. cerevisiae deletion strains, locus YOR069W, strain VPS5, active compounds read low 1.01 | S. cerevisiae deletion strains, locus YOR136W, strain idh2, active compounds read low 1.02 | S. cerevisiae deletion strains, locus YOR144C, strain elg1, active compounds read low 1.01 | S. cerevisiae deletion strains, locus YOR184W, strain ser1, active compounds read low 1.03 | S. cerevisiae deletion strains, locus YOR316C, strain cot1, active compounds read low 1.02 | [16] 1.03 | S. cerevisiae deletion strains, locus YPR119W, strain clb2, active compounds read low 1.01 | S. cerevisiae deletion strains, locus YPR141C, strain kar3, active compounds read low 1.01 | S. cerevisiae deletion strains, locus YPR163C, strain tif3, active compounds read low 1.01 | S. cerevisiae deletion strains, locus YPR167C, strain met16, active compounds read low 0.999 | S. cerevisiae deletion strains, strain wtn01, active compounds read low 1.02
